From PubChem
CDK5 p35 inh = blocks human CDK5/p35 kinase activity. Q00535+Q15078. Recombinant CDK5/p35, ADP-Glo luminescence, 60 min. inhibition, % at 10 µM. hit rate 0.01% among 330,000. AID 488839;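 active = highest replicate inhibition of at least 50% and at least 75% of replicates reaching 50%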;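 also: plate controls were DMSO neutral control for no effect and GW8510 at 10 µM for full effect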
NSD2 inh = NSD2 (human) methyltransferase inhibition; NSD2 peptide methylation, AlphaScreen, 120 min; inhibition, % at 12.5 µM; hit rate 0.54% among 310,000; AID 743445; in the data active = inhibition above about 50%
SUMO Mot1 rescue = blocks SUMOylation pathway, rescuing yeast Mot1-301 growth. hit rate 1% among 320,000. AID 2716. S. cerevisiae Mot1-301 growth rescue, ATP luminescence, 38.5C; percent above DMSO median, 100 means doubled. growth rescue, % at 18.8 µM;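 active = every valid replicate shows activation above 250% relative to neutral control wells; inactive = the rest, any valid replicate at or below 250%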;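 also: OY570 slx delta 5 strain wells were the positive control but not used for scaling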
Glyco luc inh = N-linked glycosylation inhibition; reporter increase, % at 12.5 µM; D54 ERlucT glycosylation luciferase reporter, 24 h; percent of 100 nM tunicamycin response; hit rate 0.23% among 360,000;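 active = mean luciferase reporter signal, scaled so untreated is 0 and the glycosylation-blocking control 100, at or above a set limit in every replicate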;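 also: luciferase carries N-glycosylation sites so blocking glycosylation raises the light; 0% = median of neutral control wells and 100% = median of 100 nM tunicamycin wells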
ALR inh = inhibitors of human sulfhydryl oxidase ALR; purified ALR, DTT oxidation, H2O2 HRP-luminol luminescence; AID 485317; inhibition, % (test concentration not listed); hit rate 3.8% among 290,000; P55789;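 active = mean replicate inhibition above about 79%, with every replicate also reaching it, limit read from the data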
Target sequence (P55789 whole entry, looked up): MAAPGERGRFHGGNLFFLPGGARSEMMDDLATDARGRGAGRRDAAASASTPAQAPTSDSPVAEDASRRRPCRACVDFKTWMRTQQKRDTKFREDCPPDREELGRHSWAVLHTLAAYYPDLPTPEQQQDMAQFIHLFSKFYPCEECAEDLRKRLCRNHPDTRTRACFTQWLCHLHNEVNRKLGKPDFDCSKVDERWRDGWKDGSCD
CASP6 VEID inh = inhibitors of human caspase-6; purified caspase-6, Z-VEID-R110 cleavage fluorescence; inhibition, % at 12.5 µM; hit rate 0.53% among 350,000;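 active = mean inhibition across replicates at least about 35%, with every replicate also reaching that limit, limit read from the data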;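 also: 0% = median of neutral control wells and 100% = no fluorescence left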
Target sequence (P55212 24-179 limits assumed): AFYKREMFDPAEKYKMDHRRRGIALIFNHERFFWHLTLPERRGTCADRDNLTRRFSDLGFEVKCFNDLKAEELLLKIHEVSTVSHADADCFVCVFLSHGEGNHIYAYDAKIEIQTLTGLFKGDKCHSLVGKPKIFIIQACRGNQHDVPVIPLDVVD
Target sequence (P55212 194-293 limits assumed): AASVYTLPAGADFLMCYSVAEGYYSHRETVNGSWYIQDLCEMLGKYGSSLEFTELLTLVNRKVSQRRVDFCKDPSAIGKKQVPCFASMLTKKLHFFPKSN
* = called active by the depositor; u = inconclusive; x = not tested or not shown; + = active, no number. An excerpt weighted towards active compounds, which were near 3.9% of everything screened.

SMILES	CDK5 p35 inh	NSD2 inh	SUMO Mot1 rescue	Glyco luc inh	ALR inh	CASP6 VEID inh
CCOCC(=O)Nc1nc2ccccc2s1	2.9	1.8	-0.9	1.7	86.5*	x
Cc1ccccc1-c1nc(CS(=O)CC(=O)NCCN2CCN(Cc3ccccc3)CC2)c(C)o1 (configuration not stated)	0.8	3.5	0.3	-1.0	98.7*	x
O=C(Nc1sc2c(c1CN1CCOCC1)CCC2)c1ccc(F)cc1	-2.9	10.6	-19.2	2.2	31.1	-1.3
CCOc1ccc(C(=O)NNC2CC(=O)N(Cc3ccc(Cl)cc3)C2=O)cc1OC (configuration not stated)	0.7	x	-3.5	1.8	97.3*	-0.4
COc1ccc(CS(=O)(=O)/C(Cl)=C(/Cl)C(=O)Nc2ccc(OC)nc2)cc1	-0.2	x	-17.7	-18.2	97.9*	x
C/C=C/c1ccc2c(c1)O[C@@H](CN(C)C(=O)NCCC)[C@@H](C)CN([C@@H](C)CO)S2(=O)=O	x	x	x	x	x	5.2
Cc1ccc(S(=O)(=O)Nc2c(C(=O)O)[nH]c3ccccc23)c(C)c1	4.4	6.6	10.5	1.0	98.4*	2.1
CCSc1ccc(C(=O)NCC(=O)O)cc1	-0.2	-2.9	129.8	1.8	-19.2	1.4
C[C@H](CO)N1C[C@H](C)[C@@H](CN(C)C(=O)Cc2ccccn2)Oc2ncc(C#CC3CC3)cc2C1=O	x	x	x	x	x	0.7
COC(=O)N/N=C/c1cn(Cc2ccccc2Cl)c2ccccc12	-1.3	-1.5	9.8	-6.5	0.1	1.9
CC(=O)N1CCN(c2ccc(N)cc2)CC1	1.3	x	-10.4	2.1	98.5*	35.6*
CCOC(=O)c1c(NC(=O)C2CC(Cl)=CCC2C(=O)O)sc2c1CCCCC2 (configuration not stated)	0.5	8.7	-25.0	-0.1	97.7*	x
Cc1cccc(Nc2nc(N)c([N+](=O)[O-])c(NCc3ccco3)n2)c1	-0.1	-0.3	62.4	-5.3	2.7	2.5
COc1cc(O)c(C(=O)/C=C/c2ccccc2)c(OC)c1	-0.1	x	1.4	41.7*	7.4	-2.8
COc1cc2c(cc1OC)C(C)N(C(=O)CCNC(=O)c1ccccc1)CC2 (configuration not stated)	-0.4	1.8	44.6	-1.2	-3.9	-2.9
COc1ccc(S(=O)(=O)N2CCOC23CCN(S(=O)(=O)c2ccc(C)cc2)CC3)cc1	1.5	-5.5	-10.6	-2.2	-5.8	52.1*
S=c1[nH]nc2n1CCCN2	-0.7	-2.0	-4.1	1.1	95.3*	-3.2
CC1CCC(C(=O)NC(C(=O)NCc2ccccn2)C(C)C)CC1 (configuration not stated)	-1.0	-1.0	343.6*	1.4	-2.5	x
C[C@H](CO)N1C[C@H](C)[C@@H](CN(C)Cc2ccc(C(=O)O)cc2)Oc2ccc(NS(C)(=O)=O)cc2CC1=O	x	x	x	x	x	1.6
C[C@H]1CN([C@@H](C)CO)S(=O)(=O)c2ccc(C#Cc3ccccc3F)cc2O[C@@H]1CN(C)C	x	x	x	x	x	-1.3
CNc1nnc(-c2ccc(N(C)C)cc2)s1	5.8	-5.0	100.9	-18.7	99.5*	x
O=c1[nH]c(SCc2ccccc2Cl)nc2c1CCCC2	1.9	7.0	-0.8	0.6	43.8	x
COc1ccc(S(=O)(=O)N[C@@H]2C=C[C@H](CC(=O)O)O[C@H]2CO)cc1	x	x	x	x	x	0.1
COc1ccc(NC2=C(NCCO)C(=O)c3ccccc3C2=O)cc1	0.4	x	3.3	21.1	-85.3	87.7*
Cc1ncc(CSCC(=O)Nc2cc(C(F)(F)F)ccc2Cl)c(CO)c1O	1.7	-0.1	-12.8	-0.5	94.2*	-1.9
SMILES	CDK5 p35 inh	NSD2 inh	SUMO Mot1 rescue	Glyco luc inh	ALR inh	CASP6 VEID inh
Oc1ccc(/C=N/NC(=S)NCC2CCCO2)cc1 (configuration not stated)	-1.4	0.3	-17.5	-1.0	98.3*	x
O=C(c1ccc(Cl)c(S(=O)(=O)N2CCCCC2)c1)N1CCN(Cc2ccccc2)CC1	-0.9	0.7	-2.5	28.7*	x	3.4
COc1ccc(C=CC(=O)c2ccc(OC)c(OC)c2)cc1O	x	10.6	x	u	x	5.8
Cc1ccc(C)c(N2CCN(c3cnn(-c4nc5ccccc5s4)c(=O)c3Cl)CC2)c1	0.2	-2.0	0.8	113.7*	-1.0	x
O=C1N=C(N2C=CC(=C3C=CNC=C3)C=C2)/C(=C/N=NC(=O)c2ccccc2O)S1	0.2	16.0	-3.4	-0.9	x	35.9*
CO[C@@H](CN(C)C(=O)c1cnccn1)[C@H](C)CN([C@@H](C)CO)S(=O)(=O)c1ccc(F)cc1	x	x	x	x	x	-2.0
COCC(=O)Nc1ccc2c(c1)C(=O)N(C)C[C@H](OC)[C@@H](C)CN(Cc1ccccc1)[C@@H](C)CO2	x	x	x	x	x	-7.6
Cc1c(NC(=O)c2cc(-c3ccccc3)on2)c(=O)n(-c2ccccc2)n1C	0.7	-4.3	0.9	-1.7	3.5	1.8
O=C1CSCN1c1ccc(Cl)c(Cl)c1	0.0	2.6	45.9	-3.3	98.5*	2.9
C=CCNC(=S)NNC(=O)c1ccc(Br)cc1	-0.8	0.9	56.5	-0.4	69.1	x
Cn1c(N)c(C(=O)Nc2ccc3ccccc3c2)sc1=S	-1.4	-0.3	-13.2	0.9	-4.3	x
Fc1ccc(CSc2ccc(-c3ccco3)nn2)cc1	4.4	1.9	2.2	0.2	97.8*	2.4
Cc1ccc2nc(C(F)(F)F)c(C#N)c(N)c2c1	95.4*	-2.2	0.0	-0.8	-6.1	1.2
COc1ccccc1CNC(=O)C[C@H]1CC[C@@H]2[C@H](COC[C@H](O)CN2C(=O)Nc2ccc(F)cc2)O1	x	x	x	x	x	6.7
CO[C@H]1CN(C)C(=O)c2cc(NS(=O)(=O)c3ccccc3Cl)ccc2OC[C@@H](C)NC[C@H]1C	x	x	x	x	x	-1.6
O=C(Nc1cccc(-c2ccc(N3CCOCC3)nn2)c1)c1ccc([N+](=O)[O-])cc1	-0.9	-0.4	8.4	-5.9	-3.0	3.0
Cc1cccc(C)c1-n1c(C)cc(/C=C2\NC(=O)NC2=O)c1C	-0.4	3.4	11.7	-0.8	61.2	x
CC(C)C[C@H]1CN=C(Nc2ccccc2)N1CCCC1CCCC1	0.0	x	-14.8	-3.0	-0.3	8.3
CC(NC(=O)c1ccc(CS(C)(=O)=O)cc1)C1CC2CCC1C2 (configuration not stated)	-1.8	-0.5	27.5	1.9	-1.1	0.5
O=C(/C(=C\c1ccccc1)c1nc2ccccc2[nH]1)c1ccc(Cl)cc1	-0.2	0.0	+	33.8*	x	x
COC(=O)c1sc(-c2ccccc2)cc1NC(C)=O	-0.4	-1.2	14.8	-1.6	2.1	-5.6
O=C(C[C@@H]1C=C[C@@H](NS(=O)(=O)c2ccc(F)cc2)[C@@H](CO)O1)N1CCC(Cc2ccccc2)CC1	x	x	x	x	x	-1.3
Cc1cc(N/N=C/c2ccc(N(C)C)cc2)c2ccccc2n1	0.1	-1.9	10.0	0.4	54.3	0.4
